Source: PubChem BioAssay AID1159580 (chemical genetic matrix, 2015)
The campaign covered roughly 5,500 compounds. About 2,000 (36%) were called active. Another 18% or so got no clear call; they are omitted. The list shows a part of the results. Unmarked numbers belong to inactive results. No stated cut-off is given here; in the data, active means normalized growth mostly below about 0.91 (no sharp cut-off); inconclusive means no clear call, values can overlap the other calls; inactive means mostly above about 0.92.

Experiment: chemical genetic growth profiling, strain panel (AID 1159580);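 further: tested at 20 µM; growth read once vehicle control cultures reached saturation at 30 °C; 1 = growth at the plate median or of vehicle wells; lower values mean less growth of the strain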
Settings: growth OD
[1] = S. cerevisiae deletion strains, locus YDL101C, strain DUN1, active compounds read low
[2] = S. cerevisiae deletion strains, locus YHR030C, strain SLT2, active compounds read low

Question: Which results are given for `COc1ccc(OC)c(CNC(=O)Cc2cccs2)c1`?
Answer: normalized growth (S. cerevisiae deletion strains, locus YAL013W, strain DEP1, active compounds read low): 1.01; normalized growth (S. cerevisiae deletion strains, locus YBR229C, strain ROT2, active compounds read low): 1.03; normalized growth (S. cerevisiae deletion strains, locus YCL061C, strain MRC1, active compounds read low): 1.03; normalized growth [1]: 1.05; normalized growth (S. cerevisiae deletion strains, locus YDL134C, strain PPH21, active compounds read low): 0.997; normalized growth (S. cerevisiae deletion strains, locus YDR150W, strain NUM1, active compounds read low): 0.993; normalized growth (S. cerevisiae deletion strains, locus YEL061C, strain CIN8, active compounds read low): 0.995; normalized growth (S. cerevisiae deletion strains, locus YGR078C, strain PAC10, active compounds read low): 1.04; normalized growth [2]: 1.04; normalized growth (S. cerevisiae deletion strains, locus YHR087W, strain rtc3, active compounds read low): 0.952; normalized growth (S. cerevisiae deletion strains, locus YJR043C, strain POL32, active compounds read low): 1.03; normalized growth (S. cerevisiae deletion strains, locus YJR075W, strain HOC1, active compounds read low): 0.998; normalized growth (S. cerevisiae deletion strains, locus YLR039C, strain RIC1, active compounds read low): 1.04; normalized growth (S. cerevisiae deletion strains, locus YLR058C, strain SHM2 (second series), active compounds read low): 0.988; normalized growth (S. cerevisiae deletion strains, locus YLR085C, strain ARP6, active compounds read low): 0.994; normalized growth (S. cerevisiae deletion strains, locus YLR262C, strain YPT6, active compounds read low): 1.01; normalized growth (S. cerevisiae deletion strains, locus YML094W, strain GIM5, active compounds read low): 0.962; normalized growth (S. cerevisiae deletion strains, locus YMR219W, strain ESC1, active compounds read low): 0.996; normalized growth (S. cerevisiae deletion strains, locus YMR263W, strain SAP30, active compounds read low): 1.01; normalized growth (S. cerevisiae deletion strains, locus YNL153C, strain GIM3, active compounds read low): 1.03; normalized growth (S. cerevisiae deletion strains, locus YNL298W, strain CLA4 (second series), active compounds read low): 1; normalized growth (S. cerevisiae deletion strains, locus YNL322C, strain KRE1, active compounds read low): 1; normalized growth (S. cerevisiae deletion strains, locus YNR030W, strain Alg12, active compounds read low): 1; normalized growth (S. cerevisiae deletion strains, locus YPL055C, strain LGE1, active compounds read low): 0.961; normalized growth (S. cerevisiae deletion strains, locus YPL241C, strain CIN2, active compounds read low): 0.983; normalized growth (S. cerevisiae deletion strains, locus YPR135W, strain CTF4, active compounds read low): 1.06; normalized growth (S. cerevisiae strains, strain wild type, active compounds read low): 1.01

Question: For `COc1ccc(Br)c(C(=O)/C(C#N)=C/c2cccs2)c1`, which normalized growth (S. cerevisiae deletion strains, locus YAR019C, strain CDC15, active compounds read low) is on record?
Answer: 0.765 (active)

Question: And the normalized growth (S. cerevisiae deletion strains, locus YBL105C, strain PKC1, active compounds read low)?
Answer: 0.94

Question: And the normalized growth (S. cerevisiae deletion strains, locus YBR135W, strain CKS1, active compounds read low)?
Answer: 0.903

Question: And the normalized growth (S. cerevisiae deletion strains, locus YBR136W, strain MEC1, active compounds read low)?
Answer: 0.922

Question: What about the normalized growth (S. cerevisiae deletion strains, locus YBR160W, strain CDC28, active compounds read low) of the same compound?
Answer: 0.921

Question: And the normalized growth (S. cerevisiae deletion strains, locus YDL017W, strain CDC7, active compounds read low)?
Answer: 0.921

Question: And the normalized growth (S. cerevisiae deletion strains, locus YDL028C, strain MPS1, active compounds read low)?
Answer: 0.909

Question: What about the normalized growth [1] of the same compound?
Answer: 0.676 (active)

Question: And the normalized growth (S. cerevisiae deletion strains, locus YDL108W, strain KIN28, active compounds read low)?
Answer: 0.904

Question: And the normalized growth (S. cerevisiae deletion strains, locus YDL132W, strain cdc53, active compounds read low)?
Answer: 0.871 (active)

Question: What about the normalized growth (S. cerevisiae deletion strains, locus YDL214C, strain PRR2, active compounds read low) of the same compound?
Answer: 0.221 (active)

Question: What about the normalized growth (S. cerevisiae deletion strains, locus YDR052C, strain DBF4, active compounds read low) of the same compound?
Answer: 0.929

Question: What about the normalized growth (S. cerevisiae deletion strains, locus YDR054C, strain cdc34, active compounds read low) of the same compound?
Answer: 0.696 (active)

Question: What about the normalized growth (S. cerevisiae deletion strains, locus YDR226W, strain ADK1, active compounds read low) of the same compound?
Answer: 0.908

Question: And the normalized growth (S. cerevisiae deletion strains, locus YDR477W, strain SNF1, active compounds read low)?
Answer: 0.197 (active)

Question: And the normalized growth (S. cerevisiae deletion strains, locus YER123W, strain YCK3, active compounds read low)?
Answer: 0.122 (active)

Question: And the normalized growth (S. cerevisiae deletion strains, locus YER133W, strain GLC7, active compounds read low)?
Answer: 0.187 (active)

Question: And the normalized growth (S. cerevisiae deletion strains, locus YFL009W, strain cdc4, active compounds read low)?
Answer: 0.861 (active)

Question: What about the normalized growth (S. cerevisiae deletion strains, locus YFL029C, strain CAK1, active compounds read low) of the same compound?
Answer: 0.724 (active)

Question: And the normalized growth (S. cerevisiae deletion strains, locus YFR003C, strain YPI1, active compounds read low)?
Answer: 0.918

Question: And the normalized growth (S. cerevisiae deletion strains, locus YFR019W, strain FAB1, active compounds read low)?
Answer: 0.149 (active)

Question: And the normalized growth (S. cerevisiae deletion strains, locus YFR028C, strain CDC14, active compounds read low)?
Answer: 0.913

Question: What about the normalized growth (S. cerevisiae deletion strains, locus YGR040W, strain KSS1, active compounds read low) of the same compound?
Answer: 0.229 (active)

Question: And the normalized growth (S. cerevisiae deletion strains, locus YGR052W, strain FMP48, active compounds read low)?
Answer: 0.205 (active)

Question: And the normalized growth (S. cerevisiae deletion strains, locus YGR092W, strain DBF2, active compounds read low)?
Answer: 0.178 (active)

Question: What about the normalized growth [2] of the same compound?
Answer: 0.125 (active)

Question: What about the normalized growth (S. cerevisiae deletion strains, locus YHR079C, strain IRE1, active compounds read low) of the same compound?
Answer: 0.132 (active)

Question: And the normalized growth (S. cerevisiae deletion strains, locus YHR082C, strain KSP1, active compounds read low)?
Answer: 0.15 (active)

Question: And the normalized growth (S. cerevisiae deletion strains, locus YHR205W, strain SCH9, active compounds read low)?
Answer: 0.0479 (active)

Question: What about the normalized growth (S. cerevisiae deletion strains, locus YIL147C, strain SLN1, active compounds read low) of the same compound?
Answer: 0.919

Question: And the normalized growth (S. cerevisiae deletion strains, locus YJL095W, strain BCK1, active compounds read low)?
Answer: 0.146 (active)

Question: What about the normalized growth (S. cerevisiae deletion strains, locus YJL128C, strain PBS2, active compounds read low) of the same compound?
Answer: 0.874

Question: What about the normalized growth (S. cerevisiae deletion strains, locus YJL157C, strain FAR1, active compounds read low) of the same compound?
Answer: 0.181 (active)

Question: What about the normalized growth (S. cerevisiae deletion strains, locus YJR016C, strain ILV3, active compounds read low) of the same compound?
Answer: 0.915

Question: What about the normalized growth (S. cerevisiae deletion strains, locus YJR066W, strain TOR1 (second series), active compounds read low) of the same compound?
Answer: 0.252 (active)

Question: And the normalized growth (S. cerevisiae deletion strains, locus YJR066W, strain TOR1, active compounds read low)?
Answer: 0.146 (active)

Question: And the normalized growth (S. cerevisiae deletion strains, locus YKL048C, strain ELM1, active compounds read low)?
Answer: 0.234 (active)

Question: And the normalized growth (S. cerevisiae deletion strains, locus YKL067W, strain YNK1, active compounds read low)?
Answer: 0.262 (active)

Question: What about the normalized growth (S. cerevisiae deletion strains, locus YKL101W, strain HSL1, active compounds read low) of the same compound?
Answer: 0.307 (active)

Question: And the normalized growth (S. cerevisiae deletion strains, locus YKL193C, strain SDS22, active compounds read low)?
Answer: 0.787 (active)

Question: And the normalized growth (S. cerevisiae deletion strains, locus YKL203C, strain TOR2, active compounds read low)?
Answer: 0.2 (active)

Question: And the normalized growth (S. cerevisiae deletion strains, locus YLR113W, strain HOG1, active compounds read low)?
Answer: 0.23 (active)

Question: And the normalized growth (S. cerevisiae deletion strains, locus YLR133W, strain CKI1, active compounds read low)?
Answer: 0.224 (active)

Question: And the normalized growth (S. cerevisiae deletion strains, locus YLR403W, strain SFP1, active compounds read low)?
Answer: 0.081 (active)

Question: And the normalized growth (S. cerevisiae deletion strains, locus YML070W, strain DAK1, active compounds read low)?
Answer: 0.177 (active)

Question: What about the normalized growth (S. cerevisiae deletion strains, locus YMR001C, strain CDC5, active compounds read low) of the same compound?
Answer: 0.921

Question: What about the normalized growth (S. cerevisiae deletion strains, locus YMR205C, strain PFK2 (second series), active compounds read low) of the same compound?
Answer: 0.287 (active)

Question: What about the normalized growth (S. cerevisiae deletion strains, locus YMR277W, strain FCP1, active compounds read low) of the same compound?
Answer: 0.814 (active)

Question: And the normalized growth (S. cerevisiae deletion strains, locus YNL006W, strain LST8, active compounds read low)?
Answer: 0.875 (active)

Question: What about the normalized growth (S. cerevisiae deletion strains, locus YNL020C, strain ARK1, active compounds read low) of the same compound?
Answer: 0.22 (active)

Question: What about the normalized growth (S. cerevisiae deletion strains, locus YNL161W, strain CBK1, active compounds read low) of the same compound?
Answer: 0.836 (active)

Question: What about the normalized growth (S. cerevisiae deletion strains, locus YNL183C, strain NPR1, active compounds read low) of the same compound?
Answer: 0.151 (active)

Question: What about the normalized growth (S. cerevisiae deletion strains, locus YNL207W, strain RIO2, active compounds read low) of the same compound?
Answer: 0.917

Question: And the normalized growth (S. cerevisiae deletion strains, locus YNL222W, strain SSU72, active compounds read low)?
Answer: 0.861 (active)

Question: And the normalized growth (S. cerevisiae deletion strains, locus YNL307C, strain MCK1 (second series), active compounds read low)?
Answer: 0.169 (active)

Question: And the normalized growth (S. cerevisiae deletion strains, locus YOL078W, strain AVO1, active compounds read low)?
Answer: 0.722 (active)

Question: And the normalized growth (S. cerevisiae deletion strains, locus YOL136C, strain PFK27, active compounds read low)?
Answer: 0.139 (active)

Question: What about the normalized growth (S. cerevisiae deletion strains, locus YOR061W, strain CKA2, active compounds read low) of the same compound?
Answer: 0.344 (active)

Question: And the normalized growth (S. cerevisiae deletion strains, locus YOR119C, strain RIO1, active compounds read low)?
Answer: 0.249 (active)

Question: And the normalized growth (S. cerevisiae deletion strains, locus YOR231W, strain MKK1, active compounds read low)?
Answer: 0.187 (active)

Question: And the normalized growth (S. cerevisiae deletion strains, locus YOR329C, strain SCD5, active compounds read low)?
Answer: 0.929

Question: And the normalized growth (S. cerevisiae deletion strains, locus YPL031C, strain PHO85, active compounds read low)?
Answer: 0.179 (active)

Question: What about the normalized growth (S. cerevisiae deletion strains, locus YPL153C, strain RAD53, active compounds read low) of the same compound?
Answer: 0.198 (active)

Question: What about the normalized growth (S. cerevisiae deletion strains, locus YPL204W, strain HRR25, active compounds read low) of the same compound?
Answer: 0.189 (active)

Question: And the normalized growth (S. cerevisiae deletion strains, locus YPL209C, strain IPL1, active compounds read low)?
Answer: 0.926

Question: What about the normalized growth (S. cerevisiae deletion strains, locus YPL256C, strain CLN2, active compounds read low) of the same compound?
Answer: 0.16 (active)

Question: What about the normalized growth (S. cerevisiae deletion strains, locus YPR025C, strain CCL1, active compounds read low) of the same compound?
Answer: 0.914

Question: What about the normalized growth (S. cerevisiae deletion strains, locus YPR106W, strain ISR1, active compounds read low) of the same compound?
Answer: 0.886 (active)

Question: What about the normalized growth (S. cerevisiae deletion strains, locus YPR111W, strain DBF20, active compounds read low) of the same compound?
Answer: 0.935

Question: And the normalized growth (S. cerevisiae deletion strains, strain NNK1, active compounds read low)?
Answer: 0.676 (active)

Question: What about the normalized growth (S. cerevisiae deletion strains, strain TSCII, active compounds read low) of the same compound?
Answer: 0.736 (active)
